Compounds without any hit were thinned out: in the full panel of roughly 83,000, 20% have a hit.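 Plates (96-well) were seeded with cells, treated with compound at one concentration, and incubated for 48 hours before percent growth was determined.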 Calls of active or inactive are those of the source. Rule for the calls: active = growth percent below 10; inactive = the rest.
Legend:
Assay in all cases: NCI-60 one-dose screen, 48 h (100 = growth as untreated, 0 = no growth, -100 = all killed)
Settings in all cases: 10 µM unless noted
[1] = system: T-47D breast
[2] = system: BT-549 breast
[3] = system: MDA-MB-435 melanoma
[4] = system: SW-620 colon
[5] = system: MCF7 breast
[6] = system: HCT-116 colon
[7] = system: HCC-2998 colon
[8] = system: KM12 colon

Measured: growth

COc1ccc(-c2nc([C@@H](C)Sc3nc(N)cc(N)n3)c(C)s2)cc1OCCN1CCOCC1
inactive: [1] 99.5% | [2] 96.1% | [3] 110% | [4] 107% | [5] 101% | [6] 103% | [7] 83.9% | [8] 104%

CCc1c2c(nc3ccc(OCc4ccc(B(O)O)cc4)cc13)-c1cc3c(c(=O)n1C2)COC(=O)[C@]3(O)CC
active: [1] -1.27% | [2] -3.67% | [3] 6.63% | [5] 1.65% | [6] 4.57% | [8] 1.86%
inactive: [4] 13.8% | [7] 19.2%

C/C=C(\C)C(=O)NC1=CC[C@@]2(C)C(=CCC3C2CC[C@@]2(C)C3CC[C@@H]2C(C)N(C)C)C1=O (some centres undefined)
inactive: [1] 46.7% | [2] 37.6% | [5] 10.3% | [6] 10.4% | [7] 31.3% | [8] 19.6%
active: [3] -2.62% | [4] -11%

O=Cc1cc2ccccc2nc1Oc1ccc(C(F)(F)F)cc1
inactive: [1] 83.7% | [2] 99.7% | [3] 103% | [4] 67% | [5] 48.1% | [6] 102% | [7] 108% | [8] 92.4%

O=C1c2ccc3c4c(ccc(c24)C(=O)N1CCCNCc1ccccc1F)C(=O)N(CCCNCc1ccccc1F)C3=O
active: [1] -27.9% | [2] -85.4% | [3] -74.3% | [4] -73.3% | [5] -80.5% | [6] -37.7% | [7] -93.1% | [8] -76.1%

CCc1ccc(-c2cn3ccnc3c(-c3ccc4ncn(Cc5ccccc5)c4c3)n2)cc1
active: [1] 5.18%
inactive: [2] 84.1% | [3] 49.1% | [4] 81.2% | [5] 42% | [6] 38.8% | [7] 74.8% | [8] 54.3%

CCN(CC)c1ccc(/C=N/NC(=O)CSc2nc3ccccc3c(=O)n2CCc2ccc(S(N)(=O)=O)cc2)c(O)c1
inactive: [1] 13.9% | [2] 45.2% | [3] 31.9% | [4] 27% | [5] 11.1% | [6] 10.7% | [7] 35.8% | [8] 19.1%

COc1ccc2c(c1)oc1c(C)c3c(c(C)c12)C(=O)N(CCN1CCOCC1)C3=O
inactive: [1] 106% | [2] 97.6% | [3] 105% | [4] 93% | [5] 109% | [6] 83% | [7] 111% | [8] 96.1%

COc1cc(NCCCCCNC(C)(C)C)c2ncccc2c1
active: [5] -54.4%
inactive: [1] 19.9% | [2] 109% | [3] 94.6% | [4] 96.7% | [6] 101% | [7] 97.5% | [8] 95.4%

O=C1c2ccc3c4c(ccc(c24)C(=O)N1CCCNCc1ccccc1Cl)C(=O)N(CCCNCc1ccccc1Cl)C3=O
active: [1] -25.5% | [2] -69% | [3] -43.7% | [4] -82.7% | [5] -78.2% | [6] -6.85% | [7] -85.5% | [8] -72.5%

C[C@H]1[C@H]2[C@H]3CC[C@@H]4[C@@]5(C)CC[C@H](O)C(C)(C)[C@@H]5CC[C@@]4(C)[C@]3(C)CC[C@]23CO[C@]1(C)[C@@H](C(=O)/C=C\c1ccco1)C3
inactive: [1] 84.8% | [2] 105% | [3] 17.8% | [4] 97.1% | [5] 101% | [6] 100% | [7] 104% | [8] 100%

CC(C)(C)c1cc(/C=N/NC(=O)c2ccccc2NC(=O)c2cccs2)c(O)c(C(C)(C)C)c1
inactive: [1] 29.4% | [2] 57.4% | [3] 51.8% | [4] 17.1% | [5] 18.1% | [7] 30.9% | [8] 25.6%
active: [6] 9.85%

COc1ccc(C(=O)C2C(C#N)C(C#N)C3C=Cc4ccccc4N32)cc1 (centres undefined)
inactive: [1] 42.5% | [2] 63.9% | [4] 26.5% | [6] 15.9% | [7] 33.6%
active: [3] -47.8% | [5] 9.25% | [8] 6.36%

C=C1C(=O)O[C@H]2[C@H]1CC/C(CNC(=O)C(C)c1ccc(CC(C)C)cc1)=C\CC[C@@]1(C)O[C@@H]21 (some centres undefined)
active: [1] -46.3% | [2] -39.5% | [3] 0.546% | [4] -59% | [5] 4.24% | [6] -87.8% | [7] -5.64%
inactive: [8] 57.8%

CC1(C)CC[C@]2(C(=O)O)CC[C@]3(C)C(=CC[C@@H]4[C@@]5(C)Cc6c([nH]c7ccccc67)C(C)(C)[C@@H]5CC[C@]43C)[C@@H]2C1
inactive: [1] 49.5% | [2] 61.5% | [3] 79.3% | [4] 23.1% | [5] 19.4% | [7] 38.7% | [8] 17.7%
active: [6] 8.26%

NC(=S)N1N=C(c2ccccc2)CC1c1cn(-c2ccccc2)nc1-c1ccc(OCc2ccccc2)cc1 (centres undefined)
inactive: [1] 95.2% | [2] 113% | [3] 109% | [4] 106% | [5] 97.3% | [6] 88.5% | [7] 103% | [8] 99.5%

CC(=O)Nc1ccc(-n2cnc3cc(-c4ccc(OCCN5CCCCC5)cc4)ccc32)cc1
inactive: [1] 107% | [2] 99.4% | [3] 102% | [5] 70.6% | [7] 119% | [8] 29%
active: [4] -29% | [6] -51.2%

COc1cc(/C=N/O)nc(-c2ccccn2)c1
inactive: [1] 37.5% | [2] 33.7% | [3] 23.6% | [4] 27.4% | [5] 15.9% | [6] 20.9% | [7] 26.4% | [8] 23%

COc1ccc(C(=O)CC#N)cc1
inactive: [1] 104% | [2] 107% | [3] 132% | [4] 107% | [5] 96.7% | [6] 106% | [7] 112% | [8] 108%

COc1ccc(-c2nc3sccn3c2/C=C/C(=O)c2ccc3c(c2)OCO3)cc1
inactive: [1] 83.9% | [2] 81.8% | [3] 57.6% | [4] 56% | [6] 58.4% | [7] 95.5% | [8] 54.2%
active: [5] -7.62%

COc1ccc(CCn2cncc2-c2c[nH]c3ccccc23)cc1
inactive: [1] 80.2% | [2] 90% | [3] 100% | [4] 87.9% | [5] 78.7% | [6] 80.5% | [7] 91.8% | [8] 97.8%

COC(=O)c1ccc2c(c1)[n+](=O)c(C(C)=O)c(C(F)(F)F)n2[O-]
inactive: [4] 18.1%
active: [1] -73.6% | [2] -19.6% | [3] 0.455% | [5] -50.3% | [6] -98% | [7] -86.9% | [8] -93.5%

Nc1c(C(=O)Nc2ccnc3ccccc23)sc2nc3c(cc12)CN(Cc1ccccc1)CC3
inactive: [1] 38.5% | [2] 30.8% | [3] 73.6% | [4] 95.3% | [5] 68.9% | [6] 45% | [7] 103% | [8] 79.7%

O=C(/C=C/c1ccc(Cl)cc1)c1ccc(NC(=O)N2CCN(c3cc4c(cc3F)c(=O)c(C(=O)O)cn4C3CC3)CC2)cc1
inactive: [1] 76.4% | [2] 52.2% | [3] 98.8% | [4] 97.2% | [5] 22.6% | [6] 11.8% | [7] 102% | [8] 85.8%

Cc1ccc(-n2nc3c(c(C#N)c2=O)CC(c2ccccc2[N+](=O)[O-])C([N+](=O)[O-])=C3O)cc1 (centres undefined)
inactive: [1] 65.5% | [2] 93.2% | [3] 96.7% | [4] 89.1% | [5] 55.4% | [6] 86.9% | [7] 116% | [8] 82.3%

O=C(Cn1c(C(=O)c2ccccc2)nc2ccccc21)c1ccc(F)cc1
active: [3] -32%
inactive: [1] 58.7% | [2] 60.2% | [4] 22.9% | [5] 36.4% | [6] 39.2% | [7] 50.1% | [8] 43.9%

COc1cc2oc(-c3cccc(C(=O)Nc4ccc(Cl)cc4)c3)cc(=O)c2c(O)c1OC
inactive: [1] 47.2% | [2] 60.1% | [3] 61% | [4] 73.6% | [5] 80.9% | [6] 39.9% | [7] 96.5% | [8] 62%

COc1cc2c(c(OC)c1OC)CCC(c1cccc(NC(=O)c3cccc(Br)c3)c1)O2 (centres undefined)
inactive: [1] 72.5% | [2] 103% | [3] 87.4% | [4] 93.2% | [5] 89% | [6] 72.2% | [7] 99.7% | [8] 95.2%
